Our source for the AC50 and outcome values is PubChem BioAssay (EPA / NIEHS).

Inconclusive results are not listed. Activity calls are given as the source filed them. Rule for the calls: active = hit-call score of the fitted dose curve at least 0.9, where 1 is the maximum; inconclusive = response in the unintended direction; inactive = score below 0.9.

Assay [1] is described as follows: ACEA_AR_agonist_AUC_viability: ACEA Biosciences xCELLigence Real-Time Cell Analysis on Androgen Receptor Agonism for Viability (AID 2283775).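 For AC50: viability read 80 hours after compound addition.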 In a few lines:
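22Rv1 cells; impedance growth kinetics; 8-pt 1:4 dilutions from 100 uM top final, ≤0.5% DMSO; n = 2; 80 h read; AUC viability, loss-of-signal vs DMSO.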

A short description of assay [2]: ACEA_AR_antagonist_AUC_viability: ACEA Biosciences xCELLigence Real-Time Cell Analysis on Androgen Receptor Antagonism for Viability (AID 2283776).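 Note: 22Rv1 human prostate cancer cells growing on impedance electrode plates; area under impedance growth curve at 80 h after dosing as viability; hits lower the growth signal relative to DMSO meaning cytotoxicity.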 In a few lines:
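22Rv1 prostate cells, continuous dosing up to 100 uM final (0.5% DMSO max), duplicate plates. Growth measured by impedance; AUC at 80 h, loss of signal vs DMSO.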

Assay [3] in a line: ACEA_ER_AUC_viability: ACEA Biosciences xCELLigence Real-Time Cell Analysis on Estrogen Receptor Agonism for Viability (AID 2283782).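 Note: hit means loss of impedance signal meaning reduced cell growth or viability.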 The gist of the method:
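Viability endpoint: reduced impedance area under the curve relative to DMSO, recorded by real-time electrode sensing over ~80 h of continuous exposure. Duplicate plates of T47D in hormone-depleted medium; eight concentrations, 1:4 dilutions, 100 uM maximum.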

Assay [4] has as its target AR (gene 367) (UniProt P10275). In words: ACEA_AR_agonist_80hr: ACEA Biosciences xCELLigence Real-Time Cell Analysis on Androgen Receptor Agonism for Proliferation (AID 2283783).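 Note: hits increase impedance growth signal above DMSO baseline.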 In a few lines:
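Eight concentrations, 1:4 serial dilution from a 100 uM final top, in biological duplicate. Impedance-based real-time growth of 22Rv1 cells after overnight baseline, recorded hourly and read at 80 hours. Controls: testosterone, MG132, assay media.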

The target in assay [5] is AR (gene 367) (UniProt P10275). In words: ACEA_AR_antagonist_80hr: ACEA Biosciences xCELLigence Real-Time Cell Analysis on Androgen Receptor Antagonism for Proliferation (AID 2283787).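 Note: 22Rv1 human prostate cancer cells with growth followed by electrical impedance; hits lower the impedance growth signal relative to DMSO.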 The gist of the method: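 Impedance-based real-time growth of 22Rv1 prostate cells, read 80 h after dosing. Eight concentrations, 1:4 series, top 100 uM final (0.5% DMSO), n = 2; signal decrease scored against DMSO.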

In assay [6] the target is zebrafish Estrogen Receptor (ESR1), esr1 (gene 259252) (UniProt P57717). In words: ATG_zfER1_XSP1: Attagene TRANS-FACTORIAL Multi-Species (XSP1) HepG2 Assay for zebrafish Estrogen Receptor (ESR1) (AID 2283772). The gist of the method: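 Readout: fluorescent reporter mRNA, RT-PCR plus FAM labelling, HpaI digest, capillary electrophoresis; gain-of-signal fit vs DMSO. HepG2, transient multi-reporter TRANS (NR-GAL4 chimera), 24 h chemical exposure, 3 nM 6-alpha-fluorotestosterone co-added.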

Assay [7] in a line: STM_H9_NormalizedViability: Cytotoxicity Assessment at 120 hours in the Stemina devTOX quickPredict H9 human embryonic stem cell (hESC)-based Assay (AID 2283784). The gist of the method:
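Viability endpoint: background-corrected CellTiter-Fluor RFU expressed relative to the 0.1% DMSO mean on each plate. Undifferentiated H9 cells were treated with daily re-dosing and media change, and loss of signal was fitted.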

A short description of assay [8]: ATG_M_06_XSP1: Attagene TRANS-FACTORIAL Multi-Species (XSP1) HepG2 Assay for M06 Transcription Factor (Internal Marker) (AID 2283790). In a few lines:
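This background-control readout tracks M06 reporter mRNA, measured by RT-PCR and capillary electrophoresis. HepG2 cells transiently carrying the GAL4-UAS reporter panel were dosed for 24 h with 3 nM 6-alpha-fluorotestosterone added for partial AR stimulation; increases were scored relative to DMSO.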

Assay [9] is described as follows: ATG_M_61_XSP1: Attagene TRANS-FACTORIAL Multi-Species (XSP1) HepG2 Assay for M61 Transcription Factor (Internal Marker) (AID 2283797). In a few lines:
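Background-control readout: reporter transcripts measured by RT-PCR and capillary electrophoresis 24 h after dosing transiently transfected HepG2 multi-reporter cells, with 3 nM 6-alpha-fluorotestosterone present. Fitted in the positive direction relative to DMSO.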

Assay [10] can be described thus: ATG_M_32_XSP1: Attagene TRANS-FACTORIAL Multi-Species (XSP1) HepG2 Assay for M32 Transcription Factor (Internal Marker) (AID 2283799). The gist of the method: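 Reporter transcripts from the M32 internal-control unit measured by RT-PCR, FAM labelling, HpaI digestion and capillary electrophoresis after 24 h compound exposure of transfected HepG2, 3 nM 6-alpha-fluorotestosterone included; DMSO baseline, positive-direction fit.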

Assay [11] addresses Peroxisome proliferator-activated receptor gamma (Homo sapiens) (UniProt P37231). The assay can be described thus: ATG_hPPARg_XSP1: Attagene TRANS-FACTORIAL Multi-Species (XSP1) HepG2 Assay for human Peroxisome Proliferator-activated Receptor gamma (PPARg) (AID 2283800). The gist of the method: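 Reporter mRNA induction, measured by RT-PCR with capillary electrophoresis 24 h after dosing, scored as gain over DMSO. Transfected HepG2 cells express exogenous NR-Gal4 chimeras driving GAL4-UAS reporters; medium includes 3 nM 6-alpha-fluorotestosterone.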

Sequence of AR (gene 367) (P10275 whole entry, looked up): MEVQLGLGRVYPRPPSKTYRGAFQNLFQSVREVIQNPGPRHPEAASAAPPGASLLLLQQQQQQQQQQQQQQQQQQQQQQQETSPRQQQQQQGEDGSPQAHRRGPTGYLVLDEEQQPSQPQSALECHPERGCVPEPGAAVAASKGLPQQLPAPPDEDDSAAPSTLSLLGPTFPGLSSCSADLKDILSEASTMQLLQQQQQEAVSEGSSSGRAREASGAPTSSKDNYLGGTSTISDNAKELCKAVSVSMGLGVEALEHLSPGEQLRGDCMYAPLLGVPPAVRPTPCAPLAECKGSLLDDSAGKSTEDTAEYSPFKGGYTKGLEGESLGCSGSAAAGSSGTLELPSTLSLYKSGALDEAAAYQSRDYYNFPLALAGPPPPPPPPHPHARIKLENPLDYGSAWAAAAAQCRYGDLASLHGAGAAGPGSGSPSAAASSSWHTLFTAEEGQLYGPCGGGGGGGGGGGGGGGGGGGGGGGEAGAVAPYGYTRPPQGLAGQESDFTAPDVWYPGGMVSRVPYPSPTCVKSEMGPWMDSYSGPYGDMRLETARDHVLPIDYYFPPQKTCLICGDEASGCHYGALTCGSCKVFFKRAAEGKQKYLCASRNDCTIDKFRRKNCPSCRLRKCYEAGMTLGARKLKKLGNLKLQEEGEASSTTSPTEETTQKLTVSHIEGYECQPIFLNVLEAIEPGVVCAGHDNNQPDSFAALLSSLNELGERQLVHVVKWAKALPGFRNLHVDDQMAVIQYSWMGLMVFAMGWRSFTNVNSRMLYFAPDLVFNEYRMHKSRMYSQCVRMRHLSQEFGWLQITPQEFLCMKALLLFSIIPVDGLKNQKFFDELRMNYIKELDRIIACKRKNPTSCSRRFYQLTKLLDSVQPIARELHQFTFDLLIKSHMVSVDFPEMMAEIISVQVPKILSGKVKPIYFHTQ
Sequence of zebrafish Estrogen Receptor (ESR1), esr1 (gene 259252) (P57717 whole entry, looked up, the tested form may be a part): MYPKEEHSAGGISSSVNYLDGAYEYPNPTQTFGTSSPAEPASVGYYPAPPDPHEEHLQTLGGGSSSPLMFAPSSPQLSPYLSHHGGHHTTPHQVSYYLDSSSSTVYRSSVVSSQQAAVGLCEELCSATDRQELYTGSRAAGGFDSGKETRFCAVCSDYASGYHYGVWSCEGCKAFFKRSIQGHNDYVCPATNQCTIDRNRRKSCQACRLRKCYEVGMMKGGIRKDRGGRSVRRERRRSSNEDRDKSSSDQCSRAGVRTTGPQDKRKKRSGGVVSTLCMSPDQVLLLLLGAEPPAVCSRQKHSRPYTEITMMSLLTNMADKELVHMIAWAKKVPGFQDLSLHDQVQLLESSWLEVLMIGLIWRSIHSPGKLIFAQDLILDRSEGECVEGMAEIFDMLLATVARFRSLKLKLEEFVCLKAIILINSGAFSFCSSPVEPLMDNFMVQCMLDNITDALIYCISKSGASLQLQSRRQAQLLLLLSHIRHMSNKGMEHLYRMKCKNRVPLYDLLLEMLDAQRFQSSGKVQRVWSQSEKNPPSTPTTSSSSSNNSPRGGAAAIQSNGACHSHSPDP
Sequence of Peroxisome proliferator-activated receptor gamma (Homo sapiens) (P37231 whole entry, looked up, the tested form may be a part): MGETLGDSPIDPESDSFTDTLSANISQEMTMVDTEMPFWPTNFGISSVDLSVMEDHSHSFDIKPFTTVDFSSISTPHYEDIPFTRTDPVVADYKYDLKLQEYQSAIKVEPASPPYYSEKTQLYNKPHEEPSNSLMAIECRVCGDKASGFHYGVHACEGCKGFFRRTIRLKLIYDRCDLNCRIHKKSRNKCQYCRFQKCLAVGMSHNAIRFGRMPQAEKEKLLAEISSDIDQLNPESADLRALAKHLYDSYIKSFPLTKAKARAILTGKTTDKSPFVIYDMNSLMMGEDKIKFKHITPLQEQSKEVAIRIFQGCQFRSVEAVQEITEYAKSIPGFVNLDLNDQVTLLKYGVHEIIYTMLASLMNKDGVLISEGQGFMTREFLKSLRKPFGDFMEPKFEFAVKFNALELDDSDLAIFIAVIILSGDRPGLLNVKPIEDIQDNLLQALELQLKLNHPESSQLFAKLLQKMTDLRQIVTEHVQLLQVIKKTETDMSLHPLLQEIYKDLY

On to `COc1cc(C(C)C)c2c(c1)S(=O)(=O)N(COc1cc(=O)n3cccc(OCCN4CCCCC4)c3n1)C2=O`, for which the AC50 is 22.3 µM (active) in assay [1], 16.8 µM (active) in assay [2], 17.4 µM (active) in assay [3] and 18 µM (active) with AR (gene 367) [5]. In the assay with AR (gene 367) [4], the compound was called inactive.
For `CCN(CC)C(=S)SSC(=S)N(CC)CC`, the compound was called inactive (in assay [6]; in the assay with AR (gene 367) [4]; in assay [8]; in assay [9]; in assay [10]; in [11]). Besides, the AC50 in [1] was 25.8 µM (active); in assay [2], 26 µM (active); in assay [3], 25.4 µM (active); in [7] it was 0.309 µM (active); in the assay with AR (gene 367) [5], 25.6 µM (active).
In the case of `CCCCCCCCN(C)C`, the result in assay [1] and in [2] was inactive.
Take `CCCOc1ccc(S(=O)(=O)N2CCN(CC)CC2)cc1-c1nc2c(CC)n(Cc3ccccn3)nc2c(=O)[nH]1`: the call in [1] and in assay [2] was inactive.
Regarding `NNC(=O)c1ccncc1`, the call in assay [2] was inactive.
As for `CCCCCCCCCC`, the outcome in [3] and in assay [7] was inactive.
Take `OC[C@H]1O[C@@](CO)(O[C@H]2O[C@H](CO)[C@@H](O)[C@H](O)[C@H]2O)[C@@H](O)[C@@H]1O`: the result in [2] and in assay [3] was inactive.
Consider `OCCOCCOCCO`, for which the call (in assay [2]; with AR (gene 367) [4]; with AR (gene 367) [5]) was inactive.
As to `O=C1CN(N=Cc2ccc([N+](=O)[O-])o2)C(=O)N1`, the concentration at half-maximal activity (AC50) in assay [7] is 3.4 µM (active).
In the case of `COS(C)(=O)=O`, in [2], the result was inactive. In addition, in assay [7], the AC50 was 70.5 µM (active).
Take `NC(=O)NN=Cc1ccc([N+](=O)[O-])o1`: the outcome in assay [3] was inactive.
For `FC(F)=C(F)C(F)(F)C(F)(F)C(F)(F)C(F)(F)C(F)(F)C(F)(F)F`, in assay [3], the result was inactive.
With `OCc1c[nH]c2ccccc12`, the AC50 in assay [3] was 87 µM (active).
For `O=S(=O)(O)CCC(F)(F)C(F)(F)C(F)(F)C(F)(F)C(F)(F)C(F)(F)F`, the compound was classed as inactive in assay [3].
In the case of `Nc1ccn([C@@H]2O[C@H](CO)[C@@H](O)[C@@H]2O)c(=O)n1`, the AC50 in assay [1] was 1.22 µM (active); in [2], 0.88 µM (active); in assay [7], 0.27 µM (active).
Consider `FC(F)(F)COC(OCC(F)(F)F)OCC(F)(F)F`, for which the result in assay [3] was inactive.
With `CCCCN1C(=O)[C@@H]([C@H](O)C2CCCCC2)NC(=O)C12CCN(Cc1ccc(Oc3ccc(C(=O)O)cc3)cc1)CC2`, the half-maximal activity concentration (AC50) in [3] is 64.6 µM (active).
For the compound `NC(=O)N1c2ccccc2C=Cc2ccccc21`, the outcome in [7] was inactive.
With `S=P(N1CC1)(N1CC1)N1CC1`, in assay [3], the AC50 is 69 µM (active).
As for `CCCCOC(=O)c1ccccc1`, in the assay with AR (gene 367) [4], the outcome was inactive.
For `O=S1(=O)CCCO1`, the result in [1], in assay [2] and in [7] was inactive.
Consider `Cn1c(=O)c2[nH]cnc2n(C)c1=O`, for which the result in [1] and in assay [3] was inactive.
`NCC(F)(F)C(F)(F)C(F)(F)C(F)(F)F`: the compound was called inactive in assay [3].
As to `COCc1nnc(-c2ccc[n+]([O-])c2)n1-c1c(Cl)c(Cl)cc2[nH]c(=O)c(=O)[nH]c12`, the result (in assay [1]; in [2]; with AR (gene 367) [5]) was inactive.
In the case of `OCc1ccccc1`, the compound was classed as inactive (in assay [1]; in assay [2]; with AR (gene 367) [5]).
For `CCCCCCOC(=O)CC(CC(=O)OCCCCCC)(OC(=O)CCC)C(=O)OCCCCCC`, the compound was classed as inactive (in assay [1]; in assay [2]; with AR (gene 367) [4]; in the assay with AR (gene 367) [5]).
As to `CCCC(CCC)C(=O)O`, the call in [1] was inactive. Besides, the AC50 was 50 µM (active) in assay [2] and 340 µM (active) in assay [7].
Take `O=C(N[C@H](CO)[C@H](O)c1ccc([N+](=O)[O-])cc1)C(Cl)Cl`: in assay [3], the concentration at half-maximal activity (AC50) is 73.2 µM (active).
For the compound `OC(O)(C(F)C(O)(O)C(F)(F)F)C(F)(F)F`, in assay [3], the concentration at half-maximal activity (AC50) was 75 µM (active).
Consider `CCc1cccc(CC)c1N`, for which the AC50 in assay [1] was 50 µM (active); in [2], 9.94 µM (active); in the assay with AR (gene 367) [5], 7.11 µM (active). For the same compound, the outcome with AR (gene 367) [4] was inactive.
`O=C(Cl)C(F)(F)C(F)(F)C(F)(F)C(=O)Cl`: in assay [3], the compound was classed as inactive.
As for `CC[C@H](C)C(=O)O[C@H]1C[C@H](O)C=C2C=C[C@H](C)[C@H](CC[C@@H](O)C[C@@H](O)CC(=O)O)[C@H]21`, the result in [1], in assay [2] and in [7] was inactive.
As for `C=CN1CCCC1=O`, in assay [2], the result was inactive.
`OCCC(F)(F)C(F)(F)C(F)(F)C(F)(F)F`: the call in assay [3] was inactive.
Regarding `C[C@@H](Oc1ccc(CNC(=O)c2cccnc2Oc2ccc3c(c2)OCO3)c(F)c1)C(=O)O`, the result in assay [2] and in [3] was inactive.
In the case of `O=c1[nH]cnc2c1ncn2[C@H]1CC[C@@H](CO)O1`, the call in assay [1], in [2] and in assay [7] was inactive.
With `Cc1nc(-c2ccccn2)ncc1C(=O)Nn1cc(C)c2cc(F)ccc21`, the AC50 with AR (gene 367) [4] is 0.000427 µM (active). Besides, the result in assay [7] was inactive.
Regarding `CCCCC(CC)C(=O)OCCOCCOCCOC(=O)C(CC)CCCC` (stereo unspecified), the AC50 in [1] was 50 µM (active); in [2], 50 µM (active); with AR (gene 367) [5], 65.8 µM (active). Also, in the assay with AR (gene 367) [4], the outcome was inactive.
For `Cc1ncc([C@@H](CCCCCCc2ccc3c(n2)NCCC3)CC(=O)O)cn1`, the AC50 in assay [1] was 0.00386 µM (active); in assay [2], 0.00579 µM (active); in [3], 0.00382 µM (active). Moreover, in assay [7], the outcome was inactive.
`Cc1cccc(O)c1C`: the call in assay [2] and in assay [3] was inactive.
Turning to `Cc1ccc(S(=O)(=O)NC(=O)NN2CCCCCC2)cc1`, in assay [2], the compound was called inactive.
As to `FC(F)C(F)(F)COCC1CO1` (stereo unspecified), the call in [3] was inactive.
For the compound `Cn1cc[nH]c1=S`, the compound was classed as inactive in assay [2], in [3] and in assay [7].
